From the supplement of paper PMC10037445
Several values for one entry are separate records, joined by “and”; a condition that tells them apart may be missing. Equal values may be shown once. Whole data set: some 2,900 compounds, median “NF-kB SEAP reporter activity, fold change vs agonist alone” near 0.99, cut for the highest 2% near 2.6. The entries come from a sample that favours the highest values as a whole.

Experiments:
[1] = tested on: RAW-Dual; assay: NF-kB SEAP reporter activity, fold change vs agonist alone; cytotoxicity flag (confluency mask): not cytotoxic; higher = enhanced NF-kB activity
Procedure, shortened: (§1)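 Supernatant from RAW-Dual macrophages was read after 20 hours for IRF by QuantiLuc luminescence and for NF-κB by QuantiBlue absorbance at 620 nm. The cells (50,000 cells/well in DMEM, 384-well plates, 37 °C, 5% CO2) had received 50 nL of library stock by pin tool and, 1 h later, a PRR agonist. Reporter activity is expressed relative to agonist-alone wells as fold change, and wells were flagged cytotoxic if IncuCyte confluency was under 70% of agonist controls in both mask sets.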

[2] = tested on: RAW-Dual; assay: NF-kB SEAP reporter activity, fold change vs agonist alone; higher = enhanced NF-kB activity
Procedure, shortened: as §1

[3] = tested on: RAW-Dual; assay: NF-kB SEAP reporter activity, fold change vs agonist alone; cytotoxicity flag (confluency mask): cytotoxic (confluency <70% of control); higher = enhanced NF-kB activity
Procedure, shortened: as §1

[4] = agonist: ODN 1826 (TLR9) 0.5 ug/mL
[5] = agonist: Pam2CSK4 (TLR2/6) 0.1 ug/mL
[6] = agonist: Pam3CSK4 (TLR2/1) 0.1 ug/mL
[7] = library stock concentration (final ~1000-fold dilution): 10 mM, cytotoxicity flag (confluency mask): not cytotoxic, agonist: Imiquimod (TLR7) […]
[8] = library stock concentration (final ~1000-fold dilution): 10 mM, cytotoxicity flag (confluency mask): not cytotoxic, agonist: MPLA (TLR4) […]

CNC(=O)c1ccc(-c2cnc3cnc(-c4ccccc4)cn23)cc1 (library stock concentration (final ~1000-fold dilution): 10 mM)
NF-kB SEAP reporter activity ([1]; agonist: LPS (TLR4) 0.1 ug/mL): 1.54 | NF-kB SEAP reporter activity [1, 4]: 0.763 | NF-kB SEAP reporter activity [1, 5]: 1.22 | NF-kB SEAP reporter activity [1, 6]: 2.3

CNC(=O)c1ccc(-c2cnc3cnc(-c4ccccc4)cn23)cc1
NF-kB SEAP reporter activity [2, 7]: 1.1 | NF-kB SEAP reporter activity [2, 8]: 1.37

CC12CCC3c4ccc(O)cc4CC(CCCCCCCCCS(=O)CCCC(F)(F)C(F)(F)F)C3C1CCC2O (stereo not drawn) (library stock concentration (final ~1000-fold dilution): 10 mM)
NF-kB SEAP reporter activity ([1]; agonist: LPS (TLR4) 0.1 ug/mL): 0.714 | NF-kB SEAP reporter activity [1, 4]: 0.721 | NF-kB SEAP reporter activity [1, 5]: 0.634 | NF-kB SEAP reporter activity [1, 6]: 0.864

CC12CCC3c4ccc(O)cc4CC(CCCCCCCCCS(=O)CCCC(F)(F)C(F)(F)F)C3C1CCC2O (stereo not drawn)
NF-kB SEAP reporter activity [2, 7]: 0.89 | NF-kB SEAP reporter activity [2, 8]: 0.904

CC#CC(=O)N1CCCC1c1nc(-c2ccc(C(=O)Nc3ccccn3)cc2)c2c(N)nccn12 (stereo not drawn)
NF-kB SEAP reporter activity [2, 7]: 0.862 | NF-kB SEAP reporter activity [2, 8]: 0.81

CC#CC(=O)N1CCCC1c1nc(-c2ccc(C(=O)Nc3ccccn3)cc2)c2c(N)nccn12 (stereo not drawn) (library stock concentration (final ~1000-fold dilution): 10 mM)
NF-kB SEAP reporter activity ([1]; agonist: LPS (TLR4) 0.1 ug/mL): 1.09 | NF-kB SEAP reporter activity [1, 4]: 0.844 | NF-kB SEAP reporter activity [1, 5]: 0.581 | NF-kB SEAP reporter activity [1, 6]: 0.793

COC1OC(COS(=O)(=O)O)C(OC2OC(C(=O)O)C(OC3OC(COS(=O)(=O)O)C(OC4OC(C(=O)O)C(OC5OC(COS(=O)(=O)O)C(O)C(O)C5NS(=O)(=O)O)C(O)C4O)C(OS(=O)(=O)O)C3NS(=O)(=O)O)C(O)C2OS(=O)(=O)O)C(O)C1NS(=O)(=O)O (stereo not drawn) (library stock concentration (final ~1000-fold dilution): 10 mM water)
NF-kB SEAP reporter activity ([1]; agonist: LPS (TLR4) 0.1 ug/mL): 1.06 | NF-kB SEAP reporter activity [1, 4]: 1.3 | NF-kB SEAP reporter activity [1, 5]: 1.25 | NF-kB SEAP reporter activity [1, 6]: 1.04

COC1OC(COS(=O)(=O)O)C(OC2OC(C(=O)O)C(OC3OC(COS(=O)(=O)O)C(OC4OC(C(=O)O)C(OC5OC(COS(=O)(=O)O)C(O)C(O)C5NS(=O)(=O)O)C(O)C4O)C(OS(=O)(=O)O)C3NS(=O)(=O)O)C(O)C2OS(=O)(=O)O)C(O)C1NS(=O)(=O)O (stereo not drawn)
NF-kB SEAP reporter activity ([2]; library stock concentration (final ~1000-fold dilution): 10 mM water, cytotoxicity flag (confluency mask): not cytotoxic, agonist: Imiquimod (TLR7) […]): 1.04 | NF-kB SEAP reporter activity ([2]; library stock concentration (final ~1000-fold dilution): 10 mM water, cytotoxicity flag (confluency mask): not cytotoxic, agonist: MPLA (TLR4) […]): 1.06

CC(C)C(C(=O)Nc1ccc(C(=O)NO)cc1)c1ccccc1 (stereo not drawn) (library stock concentration (final ~1000-fold dilution): 10 mM)
NF-kB SEAP reporter activity ([1]; agonist: LPS (TLR4) 0.1 ug/mL): 4.76 | NF-kB SEAP reporter activity [1, 4]: 0.93 | NF-kB SEAP reporter activity [1, 5]: 1.12 | NF-kB SEAP reporter activity [1, 6]: 1.15

O.O=c1c(O)c(-c2ccc(O)cc2O)oc2cc(O)cc(O)c12
NF-kB SEAP reporter activity [2, 7]: 0.957 | NF-kB SEAP reporter activity [2, 8]: 1.05

CC(C(=O)O)c1cccc(C(=O)c2ccccc2)c1 (stereo not drawn) (library stock concentration (final ~1000-fold dilution): 10 mM)
NF-kB SEAP reporter activity ([1]; agonist: LPS (TLR4) 0.1 ug/mL): 1.02 | NF-kB SEAP reporter activity [1, 4]: 1.01 | NF-kB SEAP reporter activity [1, 5]: 1.11 | NF-kB SEAP reporter activity [1, 6]: 1.19

Cc1nc(-c2nc(-c3ccc(OC(F)(F)F)cc3)no2)nn1Cc1cccc(N2CCC(S(C)(=O)=O)CC2)c1 (library stock concentration (final ~1000-fold dilution): 10 mM)
NF-kB SEAP reporter activity ([1]; agonist: LPS (TLR4) 0.1 ug/mL): 2 | NF-kB SEAP reporter activity [1, 4]: 0.837 | NF-kB SEAP reporter activity [1, 5]: 0.462 | NF-kB SEAP reporter activity [1, 6]: 0.849

CC(C)C(C(=O)Nc1ccc(C(=O)NO)cc1)c1ccccc1 (stereo not drawn)
NF-kB SEAP reporter activity [2, 7]: 0.965 | NF-kB SEAP reporter activity [2, 8]: 0.937

CC1=NN(c2ccc(C)c(C)c2)C(=O)/C1=N\Nc1cccc(-c2cccc(C(=O)O)c2)c1O.NCCO.NCCO
NF-kB SEAP reporter activity [2, 7]: 1.57 | NF-kB SEAP reporter activity [2, 8]: 1.64

CC(C(=O)O)c1cccc(C(=O)c2ccccc2)c1 (stereo not drawn)
NF-kB SEAP reporter activity [2, 7]: 0.866 | NF-kB SEAP reporter activity [2, 8]: 1.05

COCCCOc1cc(CC(CC(N)C(O)CC(C(=O)NCC(C)(C)C(N)=O)C(C)C)C(C)C)ccc1OC (stereo not drawn) (library stock concentration (final ~1000-fold dilution): 10 mM)
NF-kB SEAP reporter activity ([1]; agonist: LPS (TLR4) 0.1 ug/mL): 1.36 and 1.31 | NF-kB SEAP reporter activity [1, 4]: 1.57 and 0.983 | NF-kB SEAP reporter activity [1, 5]: 1.09 and 0.934 | NF-kB SEAP reporter activity [1, 6]: 1.04 and 1.06

CC1=NN(c2ccc(C)c(C)c2)C(=O)/C1=N\Nc1cccc(-c2cccc(C(=O)O)c2)c1O.NCCO.NCCO (library stock concentration (final ~1000-fold dilution): 10 mM)
NF-kB SEAP reporter activity ([1]; agonist: LPS (TLR4) 0.1 ug/mL): 2.92 | NF-kB SEAP reporter activity [1, 4]: 1.31 | NF-kB SEAP reporter activity [1, 5]: 1.58 | NF-kB SEAP reporter activity [1, 6]: 1.34

O.O=c1c(O)c(-c2ccc(O)cc2O)oc2cc(O)cc(O)c12 (library stock concentration (final ~1000-fold dilution): 10 mM)
NF-kB SEAP reporter activity ([1]; agonist: LPS (TLR4) 0.1 ug/mL): 1.52 | NF-kB SEAP reporter activity [1, 4]: 1.13 | NF-kB SEAP reporter activity [1, 5]: 1.15 | NF-kB SEAP reporter activity [1, 6]: 1.18

Cc1ncc(Cl)cc1NCc1ccc(C(=O)NC(CC2CCCC2)C(=O)NC2CC2)s1 (stereo not drawn) (library stock concentration (final ~1000-fold dilution): 10 mM)
NF-kB SEAP reporter activity ([1]; agonist: LPS (TLR4) 0.1 ug/mL): 0.894 | NF-kB SEAP reporter activity [1, 4]: 0.742 | NF-kB SEAP reporter activity [1, 5]: 0.85 | NF-kB SEAP reporter activity [1, 6]: 0.698

Cc1nc(-c2nc(-c3ccc(OC(F)(F)F)cc3)no2)nn1Cc1cccc(N2CCC(S(C)(=O)=O)CC2)c1
NF-kB SEAP reporter activity [2, 7]: 0.853 | NF-kB SEAP reporter activity [2, 8]: 1.28

Cc1ncc(Cl)cc1NCc1ccc(C(=O)NC(CC2CCCC2)C(=O)NC2CC2)s1 (stereo not drawn)
NF-kB SEAP reporter activity [2, 7]: 0.865 | NF-kB SEAP reporter activity [2, 8]: 0.987

Cc1cc(C)c(CN2CCc3c(Cl)cc(-c4c(C)noc4C)c(Cl)c3C2=O)c(=O)[nH]1
NF-kB SEAP reporter activity [2, 7]: 1.24 | NF-kB SEAP reporter activity [2, 8]: 1.64

Cc1cc(C)c(CN2CCc3c(Cl)cc(-c4c(C)noc4C)c(Cl)c3C2=O)c(=O)[nH]1 (library stock concentration (final ~1000-fold dilution): 10 mM)
NF-kB SEAP reporter activity ([1]; agonist: LPS (TLR4) 0.1 ug/mL): 2.16 | NF-kB SEAP reporter activity [1, 4]: 1.51 | NF-kB SEAP reporter activity [1, 5]: 0.917 | NF-kB SEAP reporter activity [1, 6]: 0.98

C=C(C)C1CCC2(C(=O)O)CCC3(C)C(CCC4C5(C)CCC(OC(=O)CC(C)(C)C(=O)O)C(C)(C)C5CCC43C)C12 (stereo not drawn)
NF-kB SEAP reporter activity ([2]; library stock concentration (final ~1000-fold dilution): 10 mM, cytotoxicity flag (confluency mask): cytotoxic (confluency <70% of control), agonist: Imiquimod (TLR7) […]): 0.823 | NF-kB SEAP reporter activity ([2]; library stock concentration (final ~1000-fold dilution): 10 mM, cytotoxicity flag (confluency mask): cytotoxic (confluency <70% of control), agonist: MPLA (TLR4) […]): 1.07

C=C(C)C1CCC2(C(=O)O)CCC3(C)C(CCC4C5(C)CCC(OC(=O)CC(C)(C)C(=O)O)C(C)(C)C5CCC43C)C12 (stereo not drawn) (library stock concentration (final ~1000-fold dilution): 10 mM)
NF-kB SEAP reporter activity ([3]; agonist: LPS (TLR4) 0.1 ug/mL): 1.79 | NF-kB SEAP reporter activity [3, 4]: 0.735 | NF-kB SEAP reporter activity [3, 5]: 0.295 | NF-kB SEAP reporter activity [3, 6]: 0.532

CCN(CC)Cc1ccc(C(=O)N(CCc2ccccc2OC)C2CCNC2)cc1 (stereo not drawn)
NF-kB SEAP reporter activity [2, 7]: 0.518 | NF-kB SEAP reporter activity [2, 8]: 1.28

CCN(CC)Cc1ccc(C(=O)N(CCc2ccccc2OC)C2CCNC2)cc1 (stereo not drawn) (library stock concentration (final ~1000-fold dilution): 10 mM)
NF-kB SEAP reporter activity ([1]; agonist: LPS (TLR4) 0.1 ug/mL): 0.9 | NF-kB SEAP reporter activity [1, 4]: 0.312 | NF-kB SEAP reporter activity [1, 5]: 0.883 | NF-kB SEAP reporter activity [1, 6]: 0.613

C=C1CCC2C(C)(COC(=O)CCC(=O)O)C(OC(=O)CCC(=O)O)CCC2(C)C1/C=C/C1=CCOC1=O (stereo not drawn) (library stock concentration (final ~1000-fold dilution): 10 mM)
NF-kB SEAP reporter activity ([1]; agonist: LPS (TLR4) 0.1 ug/mL): 0.94 | NF-kB SEAP reporter activity [1, 4]: 0.908 | NF-kB SEAP reporter activity [1, 5]: 0.924 | NF-kB SEAP reporter activity [1, 6]: 1.06

C=C1CCC2C(C)(COC(=O)CCC(=O)O)C(OC(=O)CCC(=O)O)CCC2(C)C1/C=C/C1=CCOC1=O (stereo not drawn)
NF-kB SEAP reporter activity [2, 7]: 0.926 | NF-kB SEAP reporter activity [2, 8]: 0.985
